Rows were chosen to be rich in hits. Some 2.3% of all compounds tested hit in one or more screens of this group.
CHO-K1 Ca PAM = nonselective activator or artifact in parental CHO-K1 calcium assay. ATP EC20, Fluo-8 calcium fluorescence; 0% at ATP EC20, 100% at ATP max. activation, % at 3 µM. 360,000 compounds, 0.02% hits;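 active = activation above the run cutoff, the mean activation of all test compounds plus 3 SD, cut at about 40% in these data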;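 note: peak over basal fluorescence ratio in a 140 s read after ATP addition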
CHRM1 PAM = potentiates human M1 receptor response to acetylcholine; P11229; CHO-K1 hM1, Fluo-8 calcium fluorescence, ACh EC20; 0% = ACh EC20, 100% = maximal ACh; activation, % at 3 µM; 360,000 compounds, 0.088% hits; in the data active = activation above about 19%, passing the limit was not always enough
Target sequence (P11229 whole entry, looked up): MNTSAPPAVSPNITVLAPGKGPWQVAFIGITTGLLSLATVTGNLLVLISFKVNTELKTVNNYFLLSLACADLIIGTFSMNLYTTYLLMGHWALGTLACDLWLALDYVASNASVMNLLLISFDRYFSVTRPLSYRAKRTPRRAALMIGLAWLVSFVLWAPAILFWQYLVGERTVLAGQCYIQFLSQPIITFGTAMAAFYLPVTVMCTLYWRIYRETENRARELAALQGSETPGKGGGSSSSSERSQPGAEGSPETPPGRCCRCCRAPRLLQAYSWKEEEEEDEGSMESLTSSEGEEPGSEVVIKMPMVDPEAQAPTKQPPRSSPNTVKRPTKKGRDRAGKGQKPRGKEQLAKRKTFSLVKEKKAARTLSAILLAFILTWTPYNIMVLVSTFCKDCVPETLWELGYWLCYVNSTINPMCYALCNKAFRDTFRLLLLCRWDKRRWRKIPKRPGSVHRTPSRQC
CHRM1 antagonist = human CHRM1 antagonism. inhibition, % at 3 µM. P11229. AID 588852. 360,000 compounds, 1.3% hits. CHO-K1 hM1, Fluo-8 calcium fluorescence, ACh EC80 antagonist;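 active = percent inhibition above its own plate's cutoff, namely the mean of that plate's compound wells plus 3 SD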;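 note: peak over basal fluorescence ratio during 140 s after agonist addition; 0% = ACh EC80 plus DMSO and 100% = DMSO alone without agonist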
CHO-K1 Ca antag = counter-screen for M1 antagonists: effect in parental CHO-K1 cells. ATP-induced calcium, Fluo-8 fluorescence. inhibition, % at 3 µM. 360,000 compounds, 0.6% hits. AID 602250;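 active = inhibition above a per-plate cutoff, the plate's mean sample inhibition plus 3 SD, cut at about 24% in these data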;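 note: 0% = DMSO plus EC80 ATP and 100% = DMSO alone without ATP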
CHO-K1 Ca ag = counter-screen for M1 agonists: effect in parental CHO-K1 cells; activation, % at 3 µM; Fluo-8 calcium fluorescence; scaled to maximal ATP response, vehicle zero; AID 602248; 360,000 compounds, 0.48% hits; in the data active = activation above about 15%;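 note: untransfected CHO-K1 host cells lacking M1 receptor as counterscreen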
CHRM1 agonist = agonists of human M1 muscarinic receptor. AID 588814. 360,000 compounds, 0.33% hits. activation, % at 3 µM. CHO-K1 hM1, Fluo-8 calcium fluorescence, agonist mode; 0% DMSO, 100% acetylcholine EC100. P11229;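 active = activation above the run's mean compound activation plus 3 SD, cut at about 16% in these data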;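 note: peak over basal fluorescence ratio within a 140 s kinetic read after compound addition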
Starred values were filed as active, the others as inactive.

SMILES | CHO-K1 Ca PAM | CHRM1 PAM | CHRM1 antagonist | CHO-K1 Ca antag | CHO-K1 Ca ag | CHRM1 agonist
CCOC(=O)Nc1ccc2c(c1)N(C(=O)CCN1CCN(C)CC1)c1ccccc1S2 | 5.3 | -10.7 | -20.3 | 1.0 | 0.1 | 12.3
CC[C@@H](C)[C@@H](C(=O)N1CCN(C(=O)OC(C)(C)C)CC1)n1cc(CCCCNC(=O)OC(C)(C)C)nn1 | -10.2 | -23.6 | 36.4* | 20.0 | 14.7 | -1.1
CCOc1ccc(CCNc2nc3ccccc3n3cnnc23)cc1OCC | 17.1 | 2.0 | -0.2 | -16.4 | 4.8 | 1.2
Cc1ccc(-c2cc(C(=O)N3CCN(c4ccccc4O)CC3)c3ccccc3n2)o1 | -21.3 | -13.5 | 42.1* | 3.6 | 7.5 | 3.8
CC(=O)Nc1ccc(NC(=O)C(C)OC(=O)/C(C#N)=C/c2ccc(N(C)C)cc2)cc1 (centres undefined) | 21.7 | 3.7 | 28.0* | 0.6 | 2.9 | 10.3
CCOC(=O)C1=C(CC)Nc2ccccc2N/C1=N\S(=O)(=O)c1cc(Br)ccc1Br | -16.4 | -29.7 | 34.0* | 32.7* | 14.6 | -3.0
Cc1cccc(-n2cc(-c3ccccc3)c3c(N4CCOCC4)ncnc32)c1 | -8.2 | -15.8 | 37.9* | 1.2 | 4.8 | -4.7
Cc1ccc2c(NC(=O)c3ccco3)cccc2n1 | 5.4 | 8.7 | -14.5 | -3.9 | 1.0 | -1.8
O=C(NNC(=O)c1ccccc1-n1cccc1)c1ccc(Cl)nc1 | 18.8 | 13.7 | 0.4 | -12.0 | -0.2 | 5.1
COc1ccc(-c2c[n+](CC(=O)OC3CC(C)CCC3C(C)C)c3n2CCC3)cc1 (centres undefined) | 7.5 | -22.3 | 90.8* | 1.5 | 0.9 | -5.6
O=C(CN1CCN(C(c2ccccc2)c2ccccc2)CC1)N1CCOCC1 | -0.3 | -25.4 | 63.1* | -28.1 | 0.1 | 4.7
CCN(CC)CCNC(=O)C1c2ccccc2Oc2ccccc21 | 21.6 | -29.7 | 92.6* | -10.8 | 2.4 | -10.0
CC(C)[C@@H](C(=O)NCC1CCC(C(=O)O)CC1)n1nnc2ccccc2c1=O (some centres undefined) | 0.0 | 2.3 | -0.8 | -0.6 | 0.1 | -3.2
O=C1CN(S(=O)(=O)c2cc(C(F)(F)F)ccc2Cl)CCN1 | 11.5 | 30.1* | 5.6 | -12.4 | -0.1 | 8.2
O=C(Cn1cc(Cl)ccc1=O)c1ccc(Cl)cc1 | -16.4 | 3.6 | -2.8 | 24.1* | -0.7 | -4.3
CCCn1c(SCC(=O)NNC(=O)c2ccc(OC)cc2)nnc1C(C)C | -7.5 | 4.2 | -7.5 | -5.2 | 0.9 | -3.9
CCOc1ccc(/C(O)=C2/C(=O)C(=O)N(CC3CCCO3)C2c2cccs2)cc1 (centres undefined) | -12.2 | -0.8 | 1.6 | 16.8 | 0.0 | -2.7
O=C(c1coc2ccccc2c1=O)N1CCN(c2cccc(C(F)(F)F)c2)CC1 | 2.9 | -34.0 | 53.9* | -17.0 | 0.8 | -10.6
O=C1C=C(c2cccnc2)CCC1 | 4.4 | -0.5 | -0.2 | 0.9 | 2.9 | -3.4
Cc1ccc(N2C(=O)CSC2c2c(F)cccc2Cl)cc1 (centres undefined) | -1.2 | -26.0 | 98.5* | 6.3 | -0.3 | -7.5
CCCN1C2CCCC1CC(NC(=S)Nc1ccc(OC)cc1)C2 (centres undefined) | 24.5 | 2.6 | -4.3 | -17.5 | 0.6 | -5.8
Cc1ccc(NS(=O)(=O)c2ccc(-n3cccn3)cc2)c(C)c1 | 11.6 | -3.3 | 4.2 | -11.6 | 8.6 | 4.0
COc1ccc(C(=O)/C=C\c2ccc(NC(=O)c3cccs3)cc2)cc1 | -8.3 | -0.4 | 6.3 | 26.8* | 0.3 | -4.6
O=C(CN1CCN(Cc2ccccc2Cl)CC1)N/N=C/C=C\c1ccccc1[N+](=O)[O-] | -9.2 | 6.9 | 3.2 | 9.1 | 1.7 | -10.3
O=C(NCC1CCCO1)c1ccc2c(c1)N(Cc1ccccc1)C(=O)CS2 (centres undefined) | -6.6 | -20.9 | 45.1* | -2.7 | 1.2 | -5.3
SMILES | CHO-K1 Ca PAM | CHRM1 PAM | CHRM1 antagonist | CHO-K1 Ca antag | CHO-K1 Ca ag | CHRM1 agonist
CC1CCCN(CCCCOc2cccc(Br)c2)C1 (centres undefined) | 9.1 | -24.5 | 33.1* | 6.5 | 0.6 | -7.2
CN1C(=O)c2cccc3c(S(N)(=O)=O)ccc1c23 | 13.1 | 6.1 | -0.4 | 0.4 | 16.3* | 4.3
COc1ccccc1CCNC(=O)C(=O)NCC1CCCN1S(=O)(=O)c1ccccc1 (centres undefined) | -16.6 | -6.2 | 14.9 | 8.3 | 4.2 | -5.3
COc1ccc(Nc2ncnc3c2c(C)c(C)n3CCO)cc1 | -4.8 | -6.6 | 12.6 | -2.2 | 0.7 | -6.6
CN(C)c1ccc(NC(=O)c2cccc(C(=O)Nc3ccc(N(C)C)cc3)n2)cc1 | -12.5 | -1.1 | -3.3 | 27.5* | 1.3 | -6.2
Cc1cc(Br)ccc1NC(=O)C1CCN(S(=O)(=O)c2cnc[nH]2)CC1 | -7.5 | 0.6 | -3.0 | -11.3 | 0.6 | -1.2
Cc1ccc(OCC(=O)Nc2ccncc2)c(C)c1 | -23.7 | -4.0 | 18.2 | 29.1* | 9.2 | 3.2
CC(=O)N1C[C@@H](CO)[C@@H](N(C)C(=O)C2CCCCC2)C[C@H]1c1ccccc1 | 16.4 | 7.3 | -1.4 | 5.2 | -0.1 | -1.5
COc1cccc(-n2nnnc2SCC(=O)Nc2ccc(OC)cc2OC)c1 | 7.9 | -0.6 | -6.2 | -8.1 | 0.8 | -0.5
CCCCN(C)C(=O)C1CCN(Cc2ccc(OCc3ccccc3)cc2)CC1 | -4.0 | -20.6 | 41.0* | 3.3 | 0.6 | -6.2
C=CCOC(=O)C1=C(C)NC(=S)C(C#N)(CC=C)C1c1ccccc1Cl (centres undefined) | 10.4 | 7.7 | -0.6 | 2.3 | 16.7* | 5.3
Cc1ccc(S(=O)(=O)N2C[C@H]3C(=O)C[C@@H](c4ccccc4)N(S(=O)(=O)c4ccc(C)cc4)[C@H]3C[C@H]2c2ccccc2Cl)cc1 | 10.9 | -1.5 | 1.0 | 6.7 | 0.5 | -2.8
COc1ccc(CCNC(=O)C(=O)NCC2CCCN2S(=O)(=O)c2ccc(OC)cc2)cc1 (centres undefined) | 0.2 | -11.4 | 27.2* | 1.6 | 11.9 | 1.0
COc1ccccc1C(=O)NNC(=O)c1ccc(Br)cc1 | -1.1 | -4.4 | 4.8 | 0.4 | -0.3 | -3.3
COC(C(=O)Nc1c(F)cccc1F)c1ccccc1 (centres undefined) | 30.5 | 3.1 | -0.6 | -12.7 | 0.5 | -2.9
NCCOc1ccc(C23CC4CC(CC(C4)C2)C3)cc1 | 25.2 | 17.1 | -2.4 | -6.3 | 16.7* | 11.6
Cc1nn(C)cc1/C=C/C(=O)c1ccc(O)cc1 | 14.8 | 7.8 | -7.5 | -3.7 | 0.8 | -3.5
CN(C)CCNc1nc(-c2ccccc2CO)c2sccc2n1 | -1.4 | -29.3 | 74.0* | 3.0 | 0.1 | -9.7
CCOC(=O)C1=C[C@@H](C(C)(C)C)N(S(=O)(=O)c2ccc(C)cc2)[C@H]1c1ccc(C)cc1 | 14.8 | -14.7 | 25.0 | 12.9 | 0.9 | -4.8
CCN(CC)CCCNC(=O)/C(=C\c1cccn1C)NC(=O)c1cccs1 | 16.4 | 6.8 | -8.2 | -8.2 | 1.0 | -6.8
COc1cccc(C2SCC(=O)N2c2ccc(C)cc2)c1OC (centres undefined) | 16.2 | -27.1 | 58.0* | -7.7 | 0.1 | -11.5
Cc1ccc(C(OCC(O)CNCc2ccc(F)cc2)c2ccccc2)cc1 (centres undefined) | 11.5 | 3.3 | 8.1 | 35.6* | 17.4* | 7.5
Cc1ccc(-n2cc(-c3ccccc3)c3c(N4CCN(C)CC4)ncnc32)cc1 | 5.3 | 11.3 | -10.0 | -0.6 | 3.5 | -3.2
